This experiment can be described thus: NCI Yeast Anticancer Drug Screen. Data for the sgs1 mgt1 strain (AID 161).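 Also: 0% = growth of cultures given vehicle only.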 As to conditions: S. cerevisiae sgs1 mgt1 strain, hits give high values. Here is the method: Growth inhibition of yeast strains with defined genetic alterations is measured as a screen for potential anti-cancer activity. Selected strains with alterations in DNA damage repair or cell cycle control were exposed to compounds and growth inhibition was measured relative to vehicle treated controls. The strain used in this assay is sgs1 mgt1

[1] abbreviates: at 5.0 µM (retest, dose inferred, filed as 0.5).
Setting [2] is: at 50.0 µM (retest, dose inferred, filed as 5.0).

This is part of a sample that, as a whole, favours compounds with a hit. Of some 79,000 tested, about 15% had one in any assay. A number with no mark means an inactive call. Active and inactive are the calls of the source. Rule as the data show it: active = growth inhibition above about 70%; inactive = the rest.

Take `O=C1c2cc3c(cc2CC1Br)CCC3` (configuration not stated): the growth inhibition is, setting by setting: under setting [1], 99% (active); under setting [2], 99% (active); (at 50.0 µM) 88.3% (active).

Consider `Cc1cc(-c2ccccc2)nc2nc3ccccc3n12`, for which the growth inhibition is -11% under setting [1], 67% under setting [2] and 12.4% (at 50.0 µM).

With `CC(=O)c1ccc(Br)cc1NC1=CC(=O)c2ncccc2C1=O`, the growth inhibition was 81% (active) under setting [1], 96% (active) under setting [2] and 88.8% (active) (at 50.0 µM).

For `O=C(/C=C/c1ccccc1)C1(c2ccccc2)CC1`, the growth inhibition was -53% under setting [1], -2% under setting [2] and 68.9% (at 50.0 µM).

In the case of `O=C1NC2(C=Cc3c(ccc4ccccc34)O2)Oc2ccccc21` (configuration not stated), the growth inhibition under setting [1] was 6%, the growth inhibition under setting [2] was 11% and the growth inhibition (at 50.0 µM) was 34%.

As to `CCNCCNc1cc(O)c2c(c1O)C(=O)c1ccccc1C2=O`, the growth inhibition under setting [1] is 78% (active), the growth inhibition under setting [2] was 98% (active) and the growth inhibition (at 50.0 µM) was 83.5% (active).

As to `COc1cc(C(c2cc3c(cc2O)OCO3)N2CCOCC2)cc(OC)c1OC` (configuration not stated), the growth inhibition was -3% under setting [1], 28% under setting [2] and 17% (at 50.0 µM).

Consider `CCS(=O)(=O)/C=C/c1ccc2ccccc2n1`, for which the growth inhibition by setting is: under setting [1], -55%; under setting [2], 23%; (at 50.0 µM) 35.2%.

For the compound `Cc1c(N)cc(I)cc1[N+](=O)[O-]`, the growth inhibition runs as follows: under setting [1], 0%; under setting [2], 63%; (at 50.0 µM) 12.8%.

In the case of `Oc1c(Cl)c2ccccc2c2ccccc12`, the growth inhibition was 1% under setting [1], 23% under setting [2] and 99% (active) (at 50.0 µM).

Take `Cc1ccc(C(=Nc2ccccc2)N=P(c2ccccc2)(c2ccccc2)c2ccccc2)cc1`: the growth inhibition runs as follows: under setting [1], 46%; under setting [2], 100% (active); (at 50.0 µM) 90.5% (active).

In the case of `Cc1c(N)cccc1[N+](=O)[O-]`, the growth inhibition under setting [1] is -3%, the growth inhibition under setting [2] is -1% and the growth inhibition (at 50.0 µM) was 97.4% (active).

Turning to `C1=C(c2ccccc2)C(c2ccc(OCCN3CCCCC3)cc2)Oc2ccccc21` (configuration not stated), the growth inhibition under setting [1] is 24%, the growth inhibition under setting [2] is 99% (active) and the growth inhibition (at 50.0 µM) was 97.5% (active).

As for `COC(=O)c1n[nH]c(C)c1N=NN1CCC(C(N)=O)CC1`, the growth inhibition is, setting by setting: under setting [1], -13%; under setting [2], 99% (active); (at 50.0 µM) 98.8% (active).

Source of the values: PubChem BioAssay (NCI).
